# Source: the supplement of paper PMC10849652
# Targets with a hit are over-represented here; the source holds about 7,900 in all. About 0.6% of all pairs of compound and target were hits.
# Compound: Cn1cc(-c2ccc3nnc(C(F)(F)c4ccc5ncccc5c4)n3n2)cn1
# Experiment: log2 fold change, soluble protein after heating vs DMSO (PISA); higher = thermal stabilisation; K562 cells, 10 uM, 30 min; active = over 0.2 and 3.5 SD of the protein, either way, in both replicates (recomputed)
# Method in brief: (§1)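 For each measurement, 10 μM compound was applied for 30 min to K562 cells at 2×10^6 cells/mL. Aliquots were heated for 3 min across 48°C-58°C, pooled, and extracted in PBS with 0.5% NP-40 at 4°C; the supernatant after 21,000xg for 90 min was soluble protein. This was quantified by TMTpro 16plex LC-MS/MS with channel sums equalised, and thermal stability was reported relative to control samples from duplicates, on a log2 fold-change scale.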
# UniProt Q96KP4, sequence (Q96KP4 whole entry, looked up): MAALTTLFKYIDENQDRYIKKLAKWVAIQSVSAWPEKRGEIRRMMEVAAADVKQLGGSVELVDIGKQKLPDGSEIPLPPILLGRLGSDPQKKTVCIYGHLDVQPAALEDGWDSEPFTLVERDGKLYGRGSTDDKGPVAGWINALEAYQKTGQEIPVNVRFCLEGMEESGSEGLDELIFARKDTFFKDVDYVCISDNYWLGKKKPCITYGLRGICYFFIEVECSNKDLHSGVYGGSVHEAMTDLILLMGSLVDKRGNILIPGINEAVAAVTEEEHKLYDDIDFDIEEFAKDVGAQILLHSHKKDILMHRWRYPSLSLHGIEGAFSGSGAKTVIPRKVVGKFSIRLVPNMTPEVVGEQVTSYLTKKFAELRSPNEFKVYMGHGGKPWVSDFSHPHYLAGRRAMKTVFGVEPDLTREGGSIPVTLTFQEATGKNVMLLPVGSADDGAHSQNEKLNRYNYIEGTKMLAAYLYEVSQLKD
# UniProt O75122, sequence (O75122 whole entry, looked up): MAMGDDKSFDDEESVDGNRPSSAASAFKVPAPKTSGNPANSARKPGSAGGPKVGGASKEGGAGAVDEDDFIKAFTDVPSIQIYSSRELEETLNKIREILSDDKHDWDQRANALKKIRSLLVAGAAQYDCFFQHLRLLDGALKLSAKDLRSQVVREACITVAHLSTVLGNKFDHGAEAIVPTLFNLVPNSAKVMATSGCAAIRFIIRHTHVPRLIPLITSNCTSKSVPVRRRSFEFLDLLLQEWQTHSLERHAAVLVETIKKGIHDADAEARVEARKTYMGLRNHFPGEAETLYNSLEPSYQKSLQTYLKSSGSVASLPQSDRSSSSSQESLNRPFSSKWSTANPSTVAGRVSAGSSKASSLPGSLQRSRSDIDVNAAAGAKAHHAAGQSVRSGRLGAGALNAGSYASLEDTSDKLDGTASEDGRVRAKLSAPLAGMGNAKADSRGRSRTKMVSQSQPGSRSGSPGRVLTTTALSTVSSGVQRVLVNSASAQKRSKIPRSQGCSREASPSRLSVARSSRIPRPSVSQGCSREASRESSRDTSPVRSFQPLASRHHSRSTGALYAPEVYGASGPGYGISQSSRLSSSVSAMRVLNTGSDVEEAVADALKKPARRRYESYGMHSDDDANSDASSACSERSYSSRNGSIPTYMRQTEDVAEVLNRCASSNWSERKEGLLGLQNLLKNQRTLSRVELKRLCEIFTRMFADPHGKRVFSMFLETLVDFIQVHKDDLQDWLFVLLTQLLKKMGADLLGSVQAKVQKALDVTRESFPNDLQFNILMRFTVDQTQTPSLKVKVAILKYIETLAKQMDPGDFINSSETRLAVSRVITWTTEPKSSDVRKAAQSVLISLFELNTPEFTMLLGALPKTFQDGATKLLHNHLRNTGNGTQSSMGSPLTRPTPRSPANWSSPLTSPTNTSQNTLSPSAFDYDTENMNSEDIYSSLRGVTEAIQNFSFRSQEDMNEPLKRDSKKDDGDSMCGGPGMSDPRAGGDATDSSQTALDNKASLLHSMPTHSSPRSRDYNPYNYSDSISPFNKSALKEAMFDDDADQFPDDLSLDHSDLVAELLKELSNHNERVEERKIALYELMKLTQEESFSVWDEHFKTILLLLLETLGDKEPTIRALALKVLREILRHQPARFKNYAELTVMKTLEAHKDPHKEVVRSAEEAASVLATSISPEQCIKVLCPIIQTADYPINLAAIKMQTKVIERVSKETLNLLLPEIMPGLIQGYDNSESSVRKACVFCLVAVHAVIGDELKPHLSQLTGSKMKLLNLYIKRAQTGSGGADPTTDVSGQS
# UniProt O75208, sequence (O75208 whole entry, looked up): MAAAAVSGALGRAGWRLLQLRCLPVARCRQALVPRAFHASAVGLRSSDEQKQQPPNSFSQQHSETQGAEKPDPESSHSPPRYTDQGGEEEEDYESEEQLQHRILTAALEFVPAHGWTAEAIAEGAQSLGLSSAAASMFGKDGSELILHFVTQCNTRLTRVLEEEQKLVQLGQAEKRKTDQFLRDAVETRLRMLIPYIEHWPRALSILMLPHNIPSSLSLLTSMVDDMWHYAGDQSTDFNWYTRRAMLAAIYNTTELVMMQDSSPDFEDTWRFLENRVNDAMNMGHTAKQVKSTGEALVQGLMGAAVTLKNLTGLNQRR
# UniProt Q5T5Y3, sequence (Q5T5Y3 whole entry, looked up): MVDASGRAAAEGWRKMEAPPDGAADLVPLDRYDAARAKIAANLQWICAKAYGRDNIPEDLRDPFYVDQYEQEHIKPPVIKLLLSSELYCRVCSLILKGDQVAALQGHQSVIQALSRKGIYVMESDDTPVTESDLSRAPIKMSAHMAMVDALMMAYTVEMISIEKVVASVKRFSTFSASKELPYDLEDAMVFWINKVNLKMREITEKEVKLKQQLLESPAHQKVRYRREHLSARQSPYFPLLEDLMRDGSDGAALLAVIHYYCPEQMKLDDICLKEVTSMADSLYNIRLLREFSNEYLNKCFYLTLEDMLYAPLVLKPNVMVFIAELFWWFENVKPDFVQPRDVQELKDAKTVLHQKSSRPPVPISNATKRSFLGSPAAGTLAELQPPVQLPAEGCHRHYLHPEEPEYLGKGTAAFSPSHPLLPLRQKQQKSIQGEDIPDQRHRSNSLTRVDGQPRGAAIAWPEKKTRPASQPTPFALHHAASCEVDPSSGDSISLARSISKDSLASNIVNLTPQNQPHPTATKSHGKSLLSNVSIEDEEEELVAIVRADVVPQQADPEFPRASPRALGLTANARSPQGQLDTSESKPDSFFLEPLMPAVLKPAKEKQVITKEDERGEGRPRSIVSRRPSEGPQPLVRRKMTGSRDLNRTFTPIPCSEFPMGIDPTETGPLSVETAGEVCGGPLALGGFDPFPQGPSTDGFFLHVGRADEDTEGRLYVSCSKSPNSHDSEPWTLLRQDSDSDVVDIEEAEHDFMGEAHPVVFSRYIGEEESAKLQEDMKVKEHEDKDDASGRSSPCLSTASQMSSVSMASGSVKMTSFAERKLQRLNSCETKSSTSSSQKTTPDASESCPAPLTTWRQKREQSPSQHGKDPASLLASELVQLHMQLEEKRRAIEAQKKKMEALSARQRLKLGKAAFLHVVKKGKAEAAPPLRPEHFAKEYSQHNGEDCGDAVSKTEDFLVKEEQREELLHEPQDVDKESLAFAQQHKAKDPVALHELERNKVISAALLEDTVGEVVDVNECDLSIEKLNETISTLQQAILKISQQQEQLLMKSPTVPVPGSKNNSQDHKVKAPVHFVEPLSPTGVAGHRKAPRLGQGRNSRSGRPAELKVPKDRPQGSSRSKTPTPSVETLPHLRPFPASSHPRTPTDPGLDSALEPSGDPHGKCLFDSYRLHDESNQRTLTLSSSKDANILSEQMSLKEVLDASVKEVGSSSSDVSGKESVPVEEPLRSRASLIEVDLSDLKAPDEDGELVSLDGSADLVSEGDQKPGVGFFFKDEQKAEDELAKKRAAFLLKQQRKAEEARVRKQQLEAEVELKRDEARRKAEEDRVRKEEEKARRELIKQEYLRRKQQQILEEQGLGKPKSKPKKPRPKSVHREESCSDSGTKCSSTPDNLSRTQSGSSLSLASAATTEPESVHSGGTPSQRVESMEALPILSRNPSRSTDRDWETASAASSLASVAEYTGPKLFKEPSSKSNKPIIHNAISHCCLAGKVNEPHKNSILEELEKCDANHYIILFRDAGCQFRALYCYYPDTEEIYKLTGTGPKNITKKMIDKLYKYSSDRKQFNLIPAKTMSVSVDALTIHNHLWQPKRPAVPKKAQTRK
# UniProt O75909, sequence (O75909 whole entry, looked up): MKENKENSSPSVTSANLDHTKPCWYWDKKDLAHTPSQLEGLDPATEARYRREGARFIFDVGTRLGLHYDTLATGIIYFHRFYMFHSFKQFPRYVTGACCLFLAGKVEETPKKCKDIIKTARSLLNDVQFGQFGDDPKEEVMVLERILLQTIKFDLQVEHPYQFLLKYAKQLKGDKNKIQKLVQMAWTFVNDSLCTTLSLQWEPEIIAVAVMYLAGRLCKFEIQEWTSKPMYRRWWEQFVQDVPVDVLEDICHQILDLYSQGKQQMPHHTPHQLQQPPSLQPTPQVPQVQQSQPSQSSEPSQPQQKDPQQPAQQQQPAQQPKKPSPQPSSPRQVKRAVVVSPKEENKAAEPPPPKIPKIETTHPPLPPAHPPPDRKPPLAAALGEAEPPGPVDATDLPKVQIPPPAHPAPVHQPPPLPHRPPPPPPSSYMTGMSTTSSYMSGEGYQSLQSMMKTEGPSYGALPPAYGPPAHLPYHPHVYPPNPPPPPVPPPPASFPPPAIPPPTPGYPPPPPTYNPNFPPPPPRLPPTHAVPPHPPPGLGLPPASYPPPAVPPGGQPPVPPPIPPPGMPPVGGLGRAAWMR
# UniProt P46109, sequence (P46109 whole entry, looked up): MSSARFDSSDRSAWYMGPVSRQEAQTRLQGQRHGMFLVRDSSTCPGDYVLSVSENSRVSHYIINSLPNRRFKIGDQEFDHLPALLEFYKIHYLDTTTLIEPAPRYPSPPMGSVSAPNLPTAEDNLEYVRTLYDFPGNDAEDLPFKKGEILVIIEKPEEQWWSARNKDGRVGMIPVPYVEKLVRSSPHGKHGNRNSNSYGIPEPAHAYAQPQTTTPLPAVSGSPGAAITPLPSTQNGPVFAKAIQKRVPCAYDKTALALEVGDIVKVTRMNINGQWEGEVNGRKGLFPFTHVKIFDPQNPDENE
# UniProt Q16740, sequence (Q16740 whole entry, looked up): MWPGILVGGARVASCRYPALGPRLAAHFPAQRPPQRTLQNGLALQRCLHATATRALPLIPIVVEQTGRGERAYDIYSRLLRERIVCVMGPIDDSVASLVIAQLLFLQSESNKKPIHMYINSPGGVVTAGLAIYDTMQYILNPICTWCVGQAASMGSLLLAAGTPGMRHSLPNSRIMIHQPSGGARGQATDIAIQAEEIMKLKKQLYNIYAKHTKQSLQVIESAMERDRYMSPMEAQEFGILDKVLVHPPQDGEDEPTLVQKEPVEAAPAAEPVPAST
# UniProt Q86X83, sequence (Q86X83 whole entry, looked up): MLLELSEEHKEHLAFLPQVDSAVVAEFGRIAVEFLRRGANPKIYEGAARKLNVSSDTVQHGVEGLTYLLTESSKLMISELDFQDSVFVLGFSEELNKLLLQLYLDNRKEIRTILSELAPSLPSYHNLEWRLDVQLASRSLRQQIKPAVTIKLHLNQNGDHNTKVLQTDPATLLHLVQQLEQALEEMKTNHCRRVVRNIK
row,Target,log2 fold change
1,C9orf64 (UniProt Q5T6V5),0.085 (inactive)
2,CELF2 isoform 3 (UniProt O95319),-0.059 (inactive)
3,CAMSAP1 isoform 3 (UniProt Q5T5Y3),-0.021 (inactive)
4,CNOT4 isoform 6 (UniProt O95628),0.033 (inactive)
5,CSTF2 (UniProt P33240),-0.014 (inactive)
6,CBX5 (UniProt P45973),-0.02 (inactive)
7,CHD3 isoform 3 (UniProt Q12873),0.063 (inactive)
8,CCDC9 (UniProt Q9Y3X0),-0.05 (inactive)
9,CHERP (UniProt Q8IWX8),0.025 (inactive)
10,COQ9 (UniProt O75208),0.028 (inactive)
11,CPQ (UniProt Q9Y646),-0.025 (inactive)
12,CD81 (UniProt P60033),0.131 (inactive)
13,CDK6 (UniProt Q00534),-0.033 (inactive)
14,CHMP4C (UniProt Q96CF2),0.041 (inactive)
15,CHAC2 (UniProt Q8WUX2),-0.006 (inactive)
16,CSNK2B (UniProt P67870),-0.01 (inactive)
17,CBR1 (UniProt P16152),-0.031 (inactive)
18,CRKL (UniProt P46109),0.028 (inactive)

row,Target,log2 fold change
1,CHD4 isoform 2 (UniProt Q14839),-0.002 (inactive)
2,COA6 isoform 2 (UniProt Q5JTJ3),0.035 (inactive)
3,CNDP2 (UniProt Q96KP4),0.032 (inactive)
4,CETN2 (UniProt P41208),0.03 (inactive)
5,CAMKK2 (UniProt Q96RR4),0.102 (inactive)
6,CKS1B (UniProt P61024),0.017 (inactive)
7,CHEK1 (UniProt O14757),-0.022 (inactive)
8,CLPP (UniProt Q16740),0.02 (inactive)
9,CDK9 isoform 2 (UniProt P50750),-0.013 (inactive)
10,CHAMP1 (UniProt Q96JM3),0.067 (inactive)
11,CCDC167 (UniProt Q9P0B6),-0.018 (inactive)
12,CALCOCO2 isoform 4 (UniProt Q13137),-0.035 (inactive)
13,CPSF3 (UniProt Q9UKF6),-0.023 (inactive)
14,CLASP2 isoform 3 (UniProt O75122),0.012 (inactive)
15,CLSPN (UniProt Q9HAW4),-0.03 (inactive)
16,COMMD2 (UniProt Q86X83),0.057 (inactive)
17,CLCN3 (UniProt P51790),0.049 (inactive)
18,CCNK isoform 4 (UniProt O75909),-0.069 (inactive)

# Compound: Cn1cncc1[C@@](N)(c1ccc(Cl)cc1)c1ccc2c(c1)c(-c1cccc(Cl)c1)cc(=O)n2C [tipifarnib]
# Experiment: as above
# Method in brief: as §1
row,Target,log2 fold change
1,C9orf64 (UniProt Q5T6V5),-0.163 (inactive)
2,CELF2 isoform 3 (UniProt O95319),-0.062 (inactive)
3,CAMSAP1 isoform 3 (UniProt Q5T5Y3),-0.132 (inactive)
4,CNOT4 isoform 6 (UniProt O95628),0.027 (inactive)
5,CSTF2 (UniProt P33240),0.028 (inactive)
6,CBX5 (UniProt P45973),-0.048 (inactive)
7,CHD3 isoform 3 (UniProt Q12873),-0.089 (inactive)
8,CCDC9 (UniProt Q9Y3X0),-0.004 (inactive)
9,CHERP (UniProt Q8IWX8),0.005 (inactive)
10,COQ9 (UniProt O75208),-0.068 (inactive)
11,CPQ (UniProt Q9Y646),0.031 (inactive)
12,CD81 (UniProt P60033),0.041 (inactive)
13,CDK6 (UniProt Q00534),-0.043 (inactive)
14,CHMP4C (UniProt Q96CF2),-0.015 (inactive)
15,CHAC2 (UniProt Q8WUX2),-0.037 (inactive)
16,CSNK2B (UniProt P67870),-0.042 (inactive)
17,CBR1 (UniProt P16152),-0.044 (inactive)
18,CRKL (UniProt P46109),0.024 (inactive)

row,Target,log2 fold change
1,CHD4 isoform 2 (UniProt Q14839),-0.083 (inactive)
2,COA6 isoform 2 (UniProt Q5JTJ3),-0.008 (inactive)
3,CNDP2 (UniProt Q96KP4),-0.067 (inactive)
4,CETN2 (UniProt P41208),0.216 (inactive)
5,CAMKK2 (UniProt Q96RR4),-0.076 (inactive)
6,CKS1B (UniProt P61024),-0.043 (inactive)
7,CHEK1 (UniProt O14757),0.005 (inactive)
8,CLPP (UniProt Q16740),0.003 (inactive)
9,CDK9 isoform 2 (UniProt P50750),0.068 (inactive)
10,CHAMP1 (UniProt Q96JM3),0.014 (inactive)
11,CCDC167 (UniProt Q9P0B6),0.142 (inactive)
12,CALCOCO2 isoform 4 (UniProt Q13137),-0.015 (inactive)
13,CPSF3 (UniProt Q9UKF6),-0.027 (inactive)
14,CLASP2 isoform 3 (UniProt O75122),-0.089 (inactive)
15,CLSPN (UniProt Q9HAW4),0.045 (inactive)
16,COMMD2 (UniProt Q86X83),0.025 (inactive)
17,CLCN3 (UniProt P51790),0.015 (inactive)
18,CCNK isoform 4 (UniProt O75909),0.096 (inactive)
